As a reminder, the inhibition is the drop in the measured response relative to a control, in per cent.

Active and inactive are the calls of the source.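 The calls were made as follows, unless noted: active = inhibition above 50%, about 3 SD of the validation set; inactive = the rest.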

The values below come from PubChem BioAssay.

The nature of experiment [1]: reduced mouse 2C T cell binding to pMHC/ICAM-1 vesicles – MLPCN validation set, flow cytometry, LFA-1/ICAM-1 modulator project, pilot screen (AID 2523;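 active = response below a set limit, under 55% cells CD8-positive and vesicle-bound, and CD8 cells' 90th-percentile brightness under 279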;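 as to vesicle binding response: mean PE anti-B7-1 fluorescence of CD8+ cells relative to row control; 100% = QL9-loaded vesicles with DMSO vehicle in the same plate row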). The conditions noted are these: 2C mouse CD8+ T cells, at 7 µM, stronger effect = lower value; double positive events: measured here: CD8+/vesicle+ event percentage. On the technique in general: A flow cytometer gives signals particle by particle.

In experiment [2] the target is Integrin beta-1 (Homo sapiens) + Integrin alpha-4 (Homo sapiens) (UniProt P13612+P05556). Kind of experiment: alpha4beta1 integrin LIBS antibody binding reduction – U937 cells, HUTS-21 mAb, flow cytometry, validation set, VLA-4 allosteric modulator project, pilot screen (AID 2674).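 Also: antibody binding induced by the VLA-4 ligand LDV present at three times its Kd; 0% = LDV ligand with antibody and no compound and 100% = antibody without LDV.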 The conditions noted are these: HUTS-21 LIBS mAb binding, at 6.7 µM, stronger effect = higher value, binding induced by LDV ligand.
Chain of Integrin beta-1 (Homo sapiens) + Integrin alpha-4 (Homo sapiens) (P05556 whole entry, looked up): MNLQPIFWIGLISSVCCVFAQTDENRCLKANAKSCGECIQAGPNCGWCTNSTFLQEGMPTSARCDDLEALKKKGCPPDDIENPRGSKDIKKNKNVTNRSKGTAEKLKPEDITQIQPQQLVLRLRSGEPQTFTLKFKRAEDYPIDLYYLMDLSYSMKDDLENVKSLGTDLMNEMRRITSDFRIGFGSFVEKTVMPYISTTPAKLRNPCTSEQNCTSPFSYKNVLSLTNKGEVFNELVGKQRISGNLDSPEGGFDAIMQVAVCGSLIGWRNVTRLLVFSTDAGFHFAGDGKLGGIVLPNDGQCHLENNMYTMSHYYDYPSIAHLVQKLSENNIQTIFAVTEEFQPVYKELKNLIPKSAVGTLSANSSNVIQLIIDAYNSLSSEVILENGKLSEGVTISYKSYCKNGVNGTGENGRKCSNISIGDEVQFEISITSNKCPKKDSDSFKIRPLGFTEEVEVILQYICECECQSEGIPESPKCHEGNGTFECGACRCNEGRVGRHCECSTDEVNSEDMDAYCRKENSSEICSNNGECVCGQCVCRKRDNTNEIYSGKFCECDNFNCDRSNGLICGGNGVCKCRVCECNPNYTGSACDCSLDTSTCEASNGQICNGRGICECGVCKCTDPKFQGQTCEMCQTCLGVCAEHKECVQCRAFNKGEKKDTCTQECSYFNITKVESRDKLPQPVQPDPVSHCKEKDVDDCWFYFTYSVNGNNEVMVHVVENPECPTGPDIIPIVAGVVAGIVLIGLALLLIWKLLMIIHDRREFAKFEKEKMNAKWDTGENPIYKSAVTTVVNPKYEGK
Chain of Integrin beta-1 (Homo sapiens) + Integrin alpha-4 (Homo sapiens) (P13612 whole entry, looked up): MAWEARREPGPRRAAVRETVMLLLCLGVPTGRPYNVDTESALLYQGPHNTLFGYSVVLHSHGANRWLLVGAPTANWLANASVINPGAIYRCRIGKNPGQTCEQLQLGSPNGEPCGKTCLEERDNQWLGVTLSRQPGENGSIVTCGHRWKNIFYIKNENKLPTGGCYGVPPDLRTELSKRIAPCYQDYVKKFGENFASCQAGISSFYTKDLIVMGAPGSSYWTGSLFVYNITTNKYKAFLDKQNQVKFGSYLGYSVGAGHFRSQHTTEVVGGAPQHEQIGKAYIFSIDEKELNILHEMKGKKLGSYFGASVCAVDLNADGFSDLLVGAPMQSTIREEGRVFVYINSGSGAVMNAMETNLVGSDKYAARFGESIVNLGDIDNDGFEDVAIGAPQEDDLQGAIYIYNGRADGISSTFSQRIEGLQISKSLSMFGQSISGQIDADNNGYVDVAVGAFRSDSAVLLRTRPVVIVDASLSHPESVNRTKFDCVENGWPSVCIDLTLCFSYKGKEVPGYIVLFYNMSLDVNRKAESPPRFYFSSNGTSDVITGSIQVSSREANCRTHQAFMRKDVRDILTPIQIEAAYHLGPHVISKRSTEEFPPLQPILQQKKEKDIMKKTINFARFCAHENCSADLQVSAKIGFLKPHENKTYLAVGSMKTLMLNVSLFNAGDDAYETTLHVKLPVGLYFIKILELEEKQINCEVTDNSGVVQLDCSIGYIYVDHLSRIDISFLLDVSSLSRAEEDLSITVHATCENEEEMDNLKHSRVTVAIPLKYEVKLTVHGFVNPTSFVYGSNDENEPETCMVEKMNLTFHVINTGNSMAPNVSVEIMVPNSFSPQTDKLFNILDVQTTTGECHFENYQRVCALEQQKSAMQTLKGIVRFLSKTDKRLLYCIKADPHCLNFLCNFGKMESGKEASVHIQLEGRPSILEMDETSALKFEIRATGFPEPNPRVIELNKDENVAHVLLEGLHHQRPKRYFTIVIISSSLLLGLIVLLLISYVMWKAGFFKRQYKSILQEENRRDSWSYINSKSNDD

A short description of experiment [3]: calorie-restriction mimetic ROS inhibitors, yeast – validation compound set, pilot screen (AID 2706;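 active = superoxide response below 65% of plate, a cut near 3 SD across the whole screen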;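 also: yeast exposed to compound for one week at 30 degrees C before staining; 100% = mean of all compound wells on the same plate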). The conditions noted are these: S. cerevisiae aging, superoxide DHE fluorescence; at 10 µM, stronger effect = lower value.
For experiment [4], the target named is Beta-adrenergic receptor kinase 1 (Homo sapiens) (UniProt P25098). Kind of experiment: GRK2 binders displacing RNA aptamer, biochemical, validation, human GRK2, bead flow cytometry (AID 488806;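 active = aptamer binding inhibition above 30%, about 3 SD of noise from non-fluorescent compounds; inactive = inhibition at or below 30%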). To be noted: bead-bound GRK2, FAM-aptamer displacement, at 10 µM, stronger effect = higher value.
Chain of Beta-adrenergic receptor kinase 1 (Homo sapiens) (P25098 whole entry, looked up): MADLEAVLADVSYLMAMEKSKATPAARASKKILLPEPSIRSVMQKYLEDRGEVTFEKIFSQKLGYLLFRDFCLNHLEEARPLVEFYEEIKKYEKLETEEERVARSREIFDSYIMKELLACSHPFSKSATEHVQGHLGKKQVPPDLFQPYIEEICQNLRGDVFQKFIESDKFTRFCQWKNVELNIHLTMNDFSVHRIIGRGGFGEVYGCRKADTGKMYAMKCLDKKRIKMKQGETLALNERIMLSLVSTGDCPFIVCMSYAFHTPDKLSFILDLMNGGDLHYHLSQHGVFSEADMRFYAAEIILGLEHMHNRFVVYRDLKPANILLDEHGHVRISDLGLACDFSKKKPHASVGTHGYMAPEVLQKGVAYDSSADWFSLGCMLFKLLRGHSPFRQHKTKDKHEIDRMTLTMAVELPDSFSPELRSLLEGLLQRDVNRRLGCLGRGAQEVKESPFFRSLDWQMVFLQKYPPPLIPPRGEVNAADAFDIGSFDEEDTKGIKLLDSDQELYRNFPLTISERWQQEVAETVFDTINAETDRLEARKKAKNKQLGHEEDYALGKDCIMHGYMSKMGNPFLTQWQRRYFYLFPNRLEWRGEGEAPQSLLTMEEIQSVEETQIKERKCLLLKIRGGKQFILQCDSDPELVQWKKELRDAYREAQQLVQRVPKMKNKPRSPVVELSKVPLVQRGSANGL
Experiment [5] deals with Beta-2 adrenergic receptor (Homo sapiens) (UniProt P07550). Kind of experiment: agonist-induced loss of surface beta2AR – cell-based, FAP fluorogen, flow cytometry, validation set, pilot screen (AID 504459;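 active = percent response above 42, roughly 3 SD of non-fluorescent test compounds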;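 also: agonist-driven loss of surface beta2AR via internalization measured by FAP dye flow cytometry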). To be noted: Am2.2-beta2AR cells, at 10 µM, stronger effect = higher value.
Chain of Beta-2 adrenergic receptor (Homo sapiens) (P07550 whole entry, looked up): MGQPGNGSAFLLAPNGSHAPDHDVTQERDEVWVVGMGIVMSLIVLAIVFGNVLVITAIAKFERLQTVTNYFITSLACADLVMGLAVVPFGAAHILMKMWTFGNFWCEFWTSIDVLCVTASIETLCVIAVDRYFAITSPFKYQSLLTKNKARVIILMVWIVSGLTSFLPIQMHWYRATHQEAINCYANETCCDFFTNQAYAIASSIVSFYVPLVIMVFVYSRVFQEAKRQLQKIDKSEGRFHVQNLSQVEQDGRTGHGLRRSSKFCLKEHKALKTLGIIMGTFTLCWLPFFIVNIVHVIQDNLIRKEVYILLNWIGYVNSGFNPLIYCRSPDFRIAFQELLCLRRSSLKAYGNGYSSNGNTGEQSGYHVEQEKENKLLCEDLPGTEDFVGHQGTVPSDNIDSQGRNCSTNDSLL
The target of experiment [6] is AP-2 complex subunit beta (Homo sapiens) (UniProt P63010). Kind of experiment: beta-arrestin/AP2 interaction blockers – biochemical, validation set, GST-AP2 beads, flow cytometry, pilot screen (AID 504541;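 active = inhibition above 54%, about 3 SD of non-fluorescent compounds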;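 also: AP2 carries R879A mutation and is captured from E. coli lysate; bead-bound FITC arrestin peptide fluorescence measuring arrestin peptide binding to AP2; 0% = DMSO wells and 100% = excess unlabeled arrestin peptide control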). The conditions noted are these: FITC arrestin peptide, at 10 µM, stronger effect = higher value, AP2 beta2 appendage fragment, R879A mutant.
Chain of AP-2 complex subunit beta (Homo sapiens) (P63010 whole entry, looked up, the tested form may be a part, one chain of several): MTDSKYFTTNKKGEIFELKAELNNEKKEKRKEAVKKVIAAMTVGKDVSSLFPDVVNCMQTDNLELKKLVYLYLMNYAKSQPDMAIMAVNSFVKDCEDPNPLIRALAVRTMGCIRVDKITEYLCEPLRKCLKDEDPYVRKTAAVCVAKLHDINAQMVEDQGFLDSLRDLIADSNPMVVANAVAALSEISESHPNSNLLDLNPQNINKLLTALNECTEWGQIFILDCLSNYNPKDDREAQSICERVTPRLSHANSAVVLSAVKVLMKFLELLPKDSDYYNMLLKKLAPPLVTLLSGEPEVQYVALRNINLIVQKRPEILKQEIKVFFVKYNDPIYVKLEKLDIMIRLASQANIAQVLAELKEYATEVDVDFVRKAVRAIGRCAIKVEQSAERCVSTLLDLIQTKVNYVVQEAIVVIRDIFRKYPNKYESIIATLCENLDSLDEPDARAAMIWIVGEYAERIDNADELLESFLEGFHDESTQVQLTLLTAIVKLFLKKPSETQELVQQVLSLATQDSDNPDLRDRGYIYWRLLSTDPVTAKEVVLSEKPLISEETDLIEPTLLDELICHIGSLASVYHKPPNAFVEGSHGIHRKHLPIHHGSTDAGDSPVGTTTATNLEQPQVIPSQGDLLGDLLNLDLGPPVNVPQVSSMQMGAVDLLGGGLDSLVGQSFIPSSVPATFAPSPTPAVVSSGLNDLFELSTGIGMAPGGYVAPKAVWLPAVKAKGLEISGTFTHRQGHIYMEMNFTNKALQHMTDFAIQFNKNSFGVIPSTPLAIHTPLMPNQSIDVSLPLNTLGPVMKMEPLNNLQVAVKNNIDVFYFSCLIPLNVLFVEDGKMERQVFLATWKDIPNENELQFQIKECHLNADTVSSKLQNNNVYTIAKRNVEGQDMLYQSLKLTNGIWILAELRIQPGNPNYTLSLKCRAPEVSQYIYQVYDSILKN
Experiment [7] is described as follows: cytosolic pH regulators acting via V-ATPase – S. cerevisiae, pHLuorin, HTS validation (AID 504600; in the data active = response above about 15%;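 also: plate controls were DMSO for no effect and reference compound for full effect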). The conditions noted are these: V-ATPase proton transport, at 10 µM, stronger effect = higher value.
Experiment [8] relates to anti-desmoglein-3 scFv antibody binding to human DSG3. Nature of the experiment: blockers of pathogenic pemphigus antibody–desmoglein-3 binding – biochemical, validation compound set, bead-based, flow cytometry, pilot screen (AID 588368;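 active = binding below the plate cutoff, the plate median minus 3 SD, with a reading above zero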;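 also: signal is the median channel fluorescence of bead-bound GFP antibody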). To be noted: Protein G beads, DSG3-Fc, scFv-GFP binding, at 10 µM, stronger effect = lower value.
Experiment [9] can be described thus: Nile Red efflux blockade in pump-expressing yeast – validation compound set, multiplex, phenotypic, pilot screen (AID 588506;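 active = efflux inhibition above 0.42, the validation set average plus 4 SD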;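 also: Nile Red retained in cells so higher fluorescence means more efflux inhibition; 0 = negative control wells and 1 = enniatin B 25 µM full block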). To be noted: S. cerevisiae pump-expressing triplex, Nile Red efflux flow cytometry; at 10 µM; stronger effect = higher value; the pumps come from Candida albicans.
Experiment [10] concerns the target ATP-binding cassette sub-family B member 6 (Homo sapiens) (UniProt Q9NP58). Nature of the experiment: blockers of ABCB6-driven porphyrin uptake – K562-ABCB6 cells, flow cytometry, validation set, pilot screen (AID 588550;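 active = inhibition above the screen-wide mean plus 3 SD, about 51%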;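 also: 0% = DMSO wells and 100% = benzethonium chloride 70 µM positive control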). To be noted: K562-ABCB6 porphyrin accumulation, 1 h, at 10 µM, stronger effect = higher value.
A short description of experiment [11]: AML differentiation inducers, ER-HoxA9 marrow cells – cell-based, GFP/MAC1 double positive, flow cytometry, validation set, primary screen (AID 588685;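 active = differentiation response of at least 50%, scaled between solvent and reference control, from cells with both markers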;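 also: compound exposure lasts four days before antibody staining and flow analysis; 0% = DMSO wells and 100% = 5 µM fulvestrant positive control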). The conditions noted are these: stronger effect = higher value, normalized: vehicle 0, fulvestrant 100.
Experiment [12] can be described thus: hit retest on RPL19A-GFP reporter strain – cell-based, S. cerevisiae, flow cytometry, cherry picks, mother/daughter gates, confirmation (AID 2270;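 active = GFP response below 50% of the DMSO control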). To be noted: 3 h, at 10 µM, stronger effect = lower value, 100 = same GFP as DMSO wells.
A short description of experiment [13]: yeast TOR pathway reporter LAP4-GFP change – cell-based, cherry picks, flow cytometry, mother/daughter gates, confirmation (AID 2271;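 active = GFP response above 150% of the DMSO control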;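 also: ratio of sample to DMSO plate mean so 100% equals DMSO level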). To be noted: S. cerevisiae LAP4-GFP strain, 3 h, at 10 µM, stronger effect = higher value, 100 means same as DMSO control.
The nature of experiment [14]: TOR pathway reporter MEP2-GFP, retest of hits – S. cerevisiae, flow cytometry GFP, cherry picks, confirmation (AID 2272;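 active = GFP response above 150% of the DMSO control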;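 also: ratio of well signal to plate DMSO mean so 100% equals DMSO level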). To be noted: S. cerevisiae MEP2-GFP strain, 3 h, at 10 µM, stronger effect = higher value.
Experiment [15] can be described thus: yeast AGP1-GFP fluorescence change, single-dose – cell-based, flow cytometry, S. cerevisiae, cherry picks, confirmation (AID 2273;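 active = GFP response above 150% of the DMSO level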;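 also: median GFP channel fluorescence over the whole cell population gate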). The conditions noted are these: S. cerevisiae AGP1-GFP strain, 3 h, at 10 µM.
A short description of experiment [16]: TOR pathway CIT2 reporter hit retest – S. cerevisiae, GFP fusion, cherry picks, mother/daughter gates, confirmation (AID 2274;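 active = GFP response above 150% of the DMSO level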). To be noted: S. cerevisiae CIT2-GFP strain, flow cytometry, 3 h; at 10 µM; stronger effect = higher value.

Chain of ATP-binding cassette sub-family B member 6 (Homo sapiens) (Q9NP58 whole entry, looked up): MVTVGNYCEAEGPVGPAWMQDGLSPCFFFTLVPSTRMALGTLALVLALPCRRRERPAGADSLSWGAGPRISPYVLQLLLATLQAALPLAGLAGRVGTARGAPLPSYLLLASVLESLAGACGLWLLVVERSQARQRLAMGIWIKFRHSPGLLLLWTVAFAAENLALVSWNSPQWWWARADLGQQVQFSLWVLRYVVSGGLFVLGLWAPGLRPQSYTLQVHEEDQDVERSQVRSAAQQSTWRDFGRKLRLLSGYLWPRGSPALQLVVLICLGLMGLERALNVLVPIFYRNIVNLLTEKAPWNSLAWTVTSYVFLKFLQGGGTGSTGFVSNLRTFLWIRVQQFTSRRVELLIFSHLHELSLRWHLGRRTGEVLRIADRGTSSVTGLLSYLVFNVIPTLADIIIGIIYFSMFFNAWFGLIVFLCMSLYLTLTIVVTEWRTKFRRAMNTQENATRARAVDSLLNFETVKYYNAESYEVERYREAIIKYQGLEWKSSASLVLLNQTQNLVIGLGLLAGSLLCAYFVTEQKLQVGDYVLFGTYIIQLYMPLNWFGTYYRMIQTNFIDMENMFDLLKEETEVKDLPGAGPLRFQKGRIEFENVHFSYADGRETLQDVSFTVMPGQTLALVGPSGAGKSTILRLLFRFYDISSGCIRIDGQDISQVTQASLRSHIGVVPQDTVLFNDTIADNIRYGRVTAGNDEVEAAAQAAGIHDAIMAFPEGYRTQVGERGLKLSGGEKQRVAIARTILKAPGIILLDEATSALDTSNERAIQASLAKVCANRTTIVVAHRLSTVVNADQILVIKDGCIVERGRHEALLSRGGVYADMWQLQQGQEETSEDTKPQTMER

The compound `COc1ccc2c(c1OC)C(=O)NC(C)=C(C(=O)OC(C)(C)C)C2O` (configuration not stated) gave a double positive events in experiment [1] of 62.8%. Moreover, in experiment [1], the vesicle binding response was 192% (inactive). Further, the inhibition is 5.03% (inactive) in [2], -5.16% (inactive) in experiment [6] and 7% (inactive) in [10]. Further, the superoxide response (% of plate) in experiment [3] was 97.2% (inactive). The aptamer binding inhibition in experiment [4] is 4% (inactive). Moreover, the response is 7.52% (inactive) in experiment [5] and 1.16% (inactive) in [7]. Moreover, the binding (% of control) in [8] was 103% (inactive). In experiment [9], the efflux inhibition (fraction of control) was 0.01 (inactive). In addition, in experiment [11], the differentiation response was 56.8% (active).

Turning to `N/C(=N\OC(=O)c1ccc(Cl)cc1Cl)c1ccccc1`, the GFP response vs DMSO in experiment [12] is 98.4% (inactive); in experiment [14], 106% (inactive). In addition, in experiment [13], the GFP response relative to DMSO is 155% (active). Also, the GFP response, % of DMSO in experiment [15] was 80.1% (inactive); in [16] it was 151% (active).

In experiment [1], `CCOc1ccc(CC2c3cc(OCC)c(OCC)cc3CCN2C(=O)CN2CCN(C)CC2)cc1OCC` (configuration not stated) yielded a double positive events of 61.7%. In addition, the vesicle binding response in experiment [1] was 160% (inactive). In addition, the inhibition was -11.3% (inactive) in experiment [2], 5.19% (inactive) in experiment [6] and 4% (inactive) in experiment [10]. In addition, in experiment [3], the superoxide response (% of plate) is 82.4% (inactive). The aptamer binding inhibition in experiment [4] was 0% (inactive). The response in experiment [5] was -8.24% (inactive); in experiment [7], -5.23% (inactive). The binding (% of control) in [8] is 108% (inactive). Further, in experiment [9], the efflux inhibition (fraction of control) was -0.04 (inactive). Besides, in experiment [11], the differentiation response is -3.02% (inactive).

As to `O=C(c1ccccc1)N1CCN(C(=O)c2ccccc2)CC1`, in experiment [1], the double positive events stood at 57.3%. Moreover, the vesicle binding response in experiment [1] is 175% (inactive). Further, the inhibition in experiment [2] was -0.43% (inactive); in experiment [6], -3.54% (inactive); in [10], 3% (inactive). Also, the superoxide response (% of plate) in experiment [3] was 102% (inactive). The aptamer binding inhibition in [4] is 7% (inactive). For the same compound, the results for the response in experiment [5] and in experiment [7] were -22.4% (inactive) and -5.95% (inactive), respectively. Moreover, the binding (% of control) in experiment [8] was 104% (inactive). Also, the efflux inhibition (fraction of control) in experiment [9] was -0.13 (inactive). The differentiation response in experiment [11] is 12% (inactive).

`COc1cc2c3c(c1)C1(C(=O)N3C(C)(C)C=C2C)C(C#N)=C(N)Oc2cc(C)oc(=O)c21` (configuration not stated) gave a double positive events in experiment [1] of 60.1%. Moreover, in experiment [1], the vesicle binding response was 172% (inactive). Besides, the inhibition is 2.3% (inactive) in experiment [2], -6.4% (inactive) in experiment [6] and 5% (inactive) in [10]. Also, in experiment [3], the superoxide response (% of plate) was 96.8% (inactive). For the same compound, the aptamer binding inhibition in [4] is -1% (inactive). Further, the figures for the response in [5] and in [7] were -71.3% (inactive) and -0.54% (inactive), respectively. In experiment [8], the binding (% of control) is 110% (inactive). Moreover, the efflux inhibition (fraction of control) in [9] is 0.4 (inactive). In [11], the differentiation response is 79.2% (active).

As for `COc1ccc(-c2c(NC(=O)c3ccco3)n(C)c3ccccc3c2=O)cc1`, the double positive events in [1] worked out at 58.6%. Moreover, the vesicle binding response in experiment [1] is 125% (inactive). For the same compound, the values for the inhibition in [2], in [6] and in experiment [10] were -1.09% (inactive), -5.24% (inactive) and -2% (inactive), respectively. In addition, the superoxide response (% of plate) in [3] is 102% (inactive). Further, in experiment [4], the aptamer binding inhibition is 3% (inactive). The response in [5] is 5.47% (inactive); in experiment [7], -3.79% (inactive). In addition, the binding (% of control) in experiment [8] is 99.6% (inactive). The efflux inhibition (fraction of control) in experiment [9] was -0.37 (inactive). Besides, the differentiation response in [11] was -7.5% (inactive).

For the compound `CC[n+]1ccc2cc(OC)c(OC)cc2c1Cc1ccc(OC)c(OC)c1`, in experiment [1], the double positive events was 64%. For the same compound, the vesicle binding response in experiment [1] is 174% (inactive). The inhibition in experiment [2] is -10.5% (inactive); in experiment [6], -12.4% (inactive); in experiment [10], 6% (inactive). Further, the superoxide response (% of plate) in [3] was 98.6% (inactive). Besides, in experiment [4], the aptamer binding inhibition is 2% (inactive). The values for the response in [5] and in experiment [7] were -11.2% (inactive) and -0.56% (inactive), respectively. Moreover, in experiment [8], the binding (% of control) is 106% (inactive). For the same compound, the efflux inhibition (fraction of control) in [9] is -0.09 (inactive). In addition, the differentiation response in experiment [11] was -1.05% (inactive).
